According to PubChem BioAssay (Tox21):
Results filed as inconclusive are left out. The source made the active and inactive calls. Unless noted, calls follow the shape of the dose curve; as a rule, active = well fitted curve in the direction sought with a large enough effect in the repeat runs; inconclusive = weak or mixed curves; inactive = no such curve, though single readings can be large; an effect the other way counts as inactive or inconclusive.

Key:
[1] = qHTS RealTime-Glo MT Cell Viability Assay in HEK293 cells - 24 hour (AID 1224886); also: top concentration of the series differs between compounds; nearly all actives have a fitted effect of over 50% in size
How it was run: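 Assay medium contained NanoLuc luciferase plus cell-permeant prosubstrate, added with HEK293 cells at 600 cells/well. After 5 h at 37 C/5% CO2 compounds were added; plates stayed at 37 C for 40 h with serial luminescence reads.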

[2] = qHTS RealTime-Glo MT Cell Viability Assay in HEK293 cells - 8 hour (AID 1224887); also: top concentration of the series differs between compounds; nearly all actives have a fitted effect of over 50% in size
How it was run: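 Viable HEK293 cells reduce a cell-permeant prosubstrate; the product diffuses out and is consumed by NanoLuc in the medium to give light. Compounds went in after a 5 h incubation and plates were read over the treatment course.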

[3] = A CellTox Green Cytotoxicity Assay to monitor cytotoxicity in HEK293 cells - 16 hour (AID 1224888); also: nearly all actives have a fitted effect of over 35% in size
How it was run: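 Fluorescence intensity, read at 0, 8, 16, 24, 32 and 40 h of compound treatment, reflected dye binding to DNA of dead HEK293 cells; compounds (23 nL, DMSO) were added 5 h after plating cells with reagent.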

[4] = qHTS RealTime-Glo MT Cell Viability Assay in HepG2 cells - 0 hour (AID 1224889); also: nearly all actives have a fitted effect of over 50% in size
How it was run: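 qHTS, HepG2, 600 cells/well, RealTime-Glo (NanoLuc + prosubstrate) added with cells; 5 h preincubation; DMSO compound addition; 37 C; luminescence at 0/8/16/24/32/40 h.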

[5] = A CellTox Green Cytotoxicity Assay to monitor cytotoxicity in HepG2 cells - 8 hour (AID 1224890); also: nearly all actives have a fitted effect of over 45% in size
How it was run: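 Using 1536-well format, dye-containing HepG2 suspension was seeded, allowed 5 h at 37 C/5% CO2, dosed by pintool with compounds, positive and negative controls, and imaged for fluorescence across 40 h.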

[6] = qHTS assay to identify small molecule antagonists of the estrogen receptor alpha (ER-alpha) signaling pathway using the BG1 cell line in the presence of 0.1 nM 17-beta-estradiol - cell viability counter screen (AID 1259241); also: nearly all actives have a fitted effect of over 40% in size
How it was run: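 Estradiol-stimulated (0.1 nM) VM7Luc4E2 cells exposed to compounds 22 hr; viability measured by fluorescence of cleaved CellTiter-Fluor substrate after 30 min.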

[7] = qHTS assay to identify small molecule antagonists of the androgen receptor (AR) signaling pathway using the MDA cell line in the presence of 0.5 nM R1881 - cell viability counter screen (AID 1259242); also: nearly all actives have a fitted effect of over 45% in size
How it was run: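 Viability of MDA-kb2 cells was multiplexed with the luciferase AR readout; after 16 hr with compounds and R1881 at 0.5 nM final, CellTiter-Fluor fluorescence was recorded.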

[8] = target: Androgen receptor (Homo sapiens) (UniProt P10275); test: qHTS assay to identify small molecule antagonists of the androgen receptor (AR) signaling pathway using the MDA cell line in the presence of 0.5 nM R1881 (AID 1259243); also: nearly all actives have a fitted effect of over 50% in size
Androgen receptor (Homo sapiens), sequence (P10275 whole entry, looked up): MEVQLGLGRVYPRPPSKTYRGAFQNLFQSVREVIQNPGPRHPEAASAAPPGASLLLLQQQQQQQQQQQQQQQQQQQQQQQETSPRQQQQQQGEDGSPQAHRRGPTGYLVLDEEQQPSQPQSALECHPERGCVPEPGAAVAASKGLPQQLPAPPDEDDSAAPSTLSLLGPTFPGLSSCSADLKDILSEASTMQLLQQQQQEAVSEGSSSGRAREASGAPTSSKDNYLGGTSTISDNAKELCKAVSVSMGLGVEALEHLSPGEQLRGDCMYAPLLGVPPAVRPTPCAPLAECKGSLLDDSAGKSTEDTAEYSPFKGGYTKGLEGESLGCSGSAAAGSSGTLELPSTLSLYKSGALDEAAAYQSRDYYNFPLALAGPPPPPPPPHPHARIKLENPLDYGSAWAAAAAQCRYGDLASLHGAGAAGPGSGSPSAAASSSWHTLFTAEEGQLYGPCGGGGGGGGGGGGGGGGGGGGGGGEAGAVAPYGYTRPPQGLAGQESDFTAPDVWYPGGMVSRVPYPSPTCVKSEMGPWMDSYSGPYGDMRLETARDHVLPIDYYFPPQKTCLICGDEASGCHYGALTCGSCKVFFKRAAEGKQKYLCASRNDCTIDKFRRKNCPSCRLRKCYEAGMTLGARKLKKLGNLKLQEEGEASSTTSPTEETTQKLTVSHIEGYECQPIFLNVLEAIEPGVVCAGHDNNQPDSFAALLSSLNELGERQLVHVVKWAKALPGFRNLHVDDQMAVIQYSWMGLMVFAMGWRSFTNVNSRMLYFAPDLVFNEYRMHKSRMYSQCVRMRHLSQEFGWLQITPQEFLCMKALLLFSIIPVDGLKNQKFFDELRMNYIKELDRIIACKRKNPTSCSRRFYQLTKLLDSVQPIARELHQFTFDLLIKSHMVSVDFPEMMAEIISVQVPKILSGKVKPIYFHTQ
How it was run: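 Reporter cells cultured without CO2 receive test chemicals, then 0.5 nM R1881 final; after 16 hr at 37C, ONE-Glo is added and light output recorded.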

[9] = target: Estrogen receptor (Homo sapiens) (UniProt P03372); test: qHTS assay to identify small molecule antagonists of the estrogen receptor alpha (ER-alpha) signaling pathway using the BG1 cell line in the presence of 0.1 nM 17-beta-estradiol (AID 1259244); also: nearly all actives have a fitted effect of over 50% in size
Estrogen receptor (Homo sapiens), sequence (P03372 whole entry, looked up): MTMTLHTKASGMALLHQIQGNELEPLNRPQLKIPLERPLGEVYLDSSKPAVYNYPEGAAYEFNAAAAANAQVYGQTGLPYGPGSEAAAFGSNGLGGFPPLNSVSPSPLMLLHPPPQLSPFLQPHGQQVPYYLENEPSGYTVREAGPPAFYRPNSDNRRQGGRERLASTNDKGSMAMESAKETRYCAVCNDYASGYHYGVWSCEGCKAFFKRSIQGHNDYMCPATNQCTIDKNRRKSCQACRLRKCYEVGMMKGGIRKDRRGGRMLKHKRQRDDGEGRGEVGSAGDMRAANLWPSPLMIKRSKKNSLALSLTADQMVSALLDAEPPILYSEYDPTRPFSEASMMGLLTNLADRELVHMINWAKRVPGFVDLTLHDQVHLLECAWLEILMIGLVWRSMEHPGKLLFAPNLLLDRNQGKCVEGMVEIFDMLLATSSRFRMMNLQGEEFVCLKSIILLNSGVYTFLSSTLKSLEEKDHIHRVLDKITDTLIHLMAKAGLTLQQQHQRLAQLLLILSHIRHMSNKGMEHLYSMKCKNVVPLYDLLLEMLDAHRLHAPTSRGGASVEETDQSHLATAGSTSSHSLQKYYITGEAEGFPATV
How it was run: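 Estradiol at 0.1 nM (final) stimulates the endogenous ER-alpha of VM7Luc4E2 cells carrying an ERE-driven luciferase; compounds are co-incubated 22 h at 37C and luciferase output quantified by luminescence.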

[10] = qHTS assay to identify small molecule HDAC inhibitors - cell viability counter screen (AID 1259365)
How it was run: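 After overnight seeding at 1,500 cells per well, wild-type HCT-116 cultures took up compounds in DMSO for 2hr at 37 C. Viable cell content came from luminescence with CellTiter-Glo.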

[11] = qHTS assay to identify small molecule agonists of the sonic hedgehog signaling (Shh) pathway - cell viability counter screen (AID 1259366); also: nearly all actives have a fitted effect of over 50% in size
How it was run: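 Same-well cytotoxicity read. Gli1-Luc reporter 3T3 cells; compounds 24hr, 37C/5% CO2; CellTiter-Fluor fluorescence.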

[12] = qHTS assay to identify small molecule antagonists of the sonic hedgehog signaling (Shh) pathway - cell viability counter screen (AID 1259367); also: nearly all actives have a fitted effect of over 55% in size
How it was run: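 Using CellTiter-Fluor, viability of Gli1-Luc reporter 3T3 cells is read by fluorescence in the wells used for the Shh luciferase assay. Treatment lasts 23 hr with conditioned medium, then reagent 1 hr at 37C.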

[13] = qHTS assay to identify small molecule agonists of the sonic hedgehog signaling (Shh) pathway (AID 1259368; calls by dose curve;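 also: NIH/3T3-derived 3T3Gli1-Luc cells carrying a stable Gli1-driven firefly luciferase reporter; series mostly up to about 92 µM; nearly all actives have a fitted effect of over 15% in size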)
How it was run: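 A Gli1 transcriptional response element controlled firefly luciferase in 3T3Gli1-Luc cells. Compounds and a positive control were added 4 hr after plating, and cells were incubated a further 24 hr at 37 C before luminescence detection.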

[14] = qHTS assay to identify small molecule antagonists of the sonic hedgehog signaling (Shh) pathway (AID 1259369; calls by dose curve; also: nearly all actives have a fitted effect of over 45% in size)
How it was run: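 For antagonist detection, the reporter line received test compounds together with conditioned medium, incubated 24hr at 37 C, 5% CO2, then luminescence was recorded following 30min room-temperature luciferase reagent incubation.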

[15] = target: Estrogen receptor beta (Homo sapiens) (UniProt Q92731); test: qHTS assay to identify small molecule agonists of the estrogen receptor beta (ER-beta) signaling pathway (AID 1259377; active = well fitted activation curve with a large enough effect in the signal ratio in the repeat runs, not every such curve was filed as active; the % refers to the signal ratio)
Estrogen receptor beta (Homo sapiens), sequence (Q92731 whole entry, looked up): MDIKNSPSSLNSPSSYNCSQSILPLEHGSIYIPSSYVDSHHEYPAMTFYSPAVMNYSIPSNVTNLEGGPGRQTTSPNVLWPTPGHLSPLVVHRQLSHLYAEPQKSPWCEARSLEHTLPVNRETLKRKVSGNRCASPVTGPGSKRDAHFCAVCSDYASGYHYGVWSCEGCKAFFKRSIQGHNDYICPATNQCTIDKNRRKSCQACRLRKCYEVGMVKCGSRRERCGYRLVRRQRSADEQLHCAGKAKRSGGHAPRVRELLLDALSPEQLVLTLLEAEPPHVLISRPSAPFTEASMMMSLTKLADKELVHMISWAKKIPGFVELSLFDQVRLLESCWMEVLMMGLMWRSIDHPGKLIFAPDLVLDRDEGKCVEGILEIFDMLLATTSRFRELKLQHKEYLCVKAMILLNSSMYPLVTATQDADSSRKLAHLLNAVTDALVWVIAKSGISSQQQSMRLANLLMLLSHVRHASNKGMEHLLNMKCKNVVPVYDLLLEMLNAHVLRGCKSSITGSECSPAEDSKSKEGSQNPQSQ
How it was run: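 Read-out: beta-lactamase FRET fluorescence. Cell line: ER-beta-UAS-bla HEK293T in 2% charcoal-stripped FBS. Exposure: 16 hr at 37C. Substrate step: 2 h at room temperature.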

[16] = target: Estrogen receptor beta (Homo sapiens) (UniProt Q92731); test: qHTS assay to identify small molecule antagonists of the estrogen receptor beta (ER-beta) signaling pathway (AID 1259378; active = well fitted inhibition curve with a large enough effect in the signal ratio in the repeat runs, not every such curve was filed as active; the % refers to the signal ratio)
How it was run: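 Antagonist mode: compounds added to beta-lactamase reporter HEK293T ER-beta-UAS cells stimulated with E2 (1nM final), 16 hr at 37C. LiveBLAzer B/G FRET substrate, 2 hours room temperature, fluorescence read-out.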

[17] = qHTS assay to identify small molecule agonists of the androgen receptor (AR) signaling pathway in the presence of an antagonist - cell viability counter screen (AID 1259379);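 also: MDA-kb2 human breast cancer cells carrying an MMTV luciferase reporter; series mostly up to about 92 µM; nearly all actives have a fitted effect of over 25% in size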
How it was run: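 Seed MDA-kb2 at 3,000 cells/well; incubate 5 hr, 37C, 0% CO2. Add nilutamide to 3.0uM final, then pin compounds at 15 concentrations. Incubate 16 hr. Add CellTiter-Fluor at 15 hr, read fluorescence after 1 hr.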

[18] = qHTS assay to identify small molecule agonists of the estrogen receptor beta (ER-beta) signaling pathway - cell viability counter screen (AID 1259380); also: nearly all actives have a fitted effect of over 30% in size
How it was run: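 CellTiter-Glo read, 30 min RT, same wells as bla assay; cells ER-beta-UAS-bla HEK293T; 16 hr compound, 37C; medium 2% charcoal-stripped FBS.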

[19] = qHTS assay to identify small molecule HDAC inhibitors (AID 1259364);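 also: wild-type HCT-116 cells with endogenous class I/II HDAC activity; top concentration of the series differs between compounds; nearly all actives have a fitted effect of over 45% in size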
How it was run: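 Read-out: luminescence of HDAC-Glo I/II reagent, 30 min RT, reflecting class I/II deacetylase activity in whole HCT-116 cells pre-exposed 2 h to DMSO-dissolved compounds.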

[20] = qHTS assay to identify small molecule phospholipidosis (PLD) inducers (AID 1259344; active = well fitted curve in the direction sought with a large enough effect; an effect the other way counts as inactive or inconclusive)
How it was run: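 Fluorescent phospholipid staining (LipidTOX Red) measured by automated microscopy in fixed HepG2 cells after 24 h treatment; nuclei counterstained with Hoechst 33342; amiodarone as reference inducer.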

Measured: Potency

O=CN1CCOCC1
not listed: [19] | [20]
inactive: all other assays above

CCCCCCCCCCCCC1CO1 (configuration not stated)
not listed: [8] | [20]
inactive: all other assays above

COc1ccc(/C=N/NC(=O)c2ccncc2)cc1OC
not listed: [10] | [12] | [20]
inactive: all other assays above

COc1cc2c(Nc3ccc(Br)cc3F)ncnc2cc1OCC1CCN(C)CC1
not listed: [8] | [12]
inactive: all other assays above

CC(=O)/C=C/c1ccco1
not listed: [8] | [11] | [12] | [15] | [16] | [17] | [20]
inactive: all other assays above

C=CCOCC(O)CCl (configuration not stated)
not listed: [19] | [20]
inactive: all other assays above

CCCO
not listed: [8] | [12] | [20]
inactive: all other assays above

CCCOCCOCCOCCO
not listed: [13] | [20]
inactive: all other assays above
